# Reference: the supplement of paper PMC8728848
# Shown is part of a subset that was picked to be rich in the strongest signals.
# B1: Endo180d1-D4 (Homo sapiens), Q9UBG0 (protein)
# chain: MGPGRPAPAPWPRHLLRCVLLLGCLHLGRPGAPGDAALPEPNVFLIFSHGLQGCLEAQGGQVRVTPACNTSLPAQRWKWVSRNRLFNLGTMQCLGTGWPGTNTTASLGMYECDREALNLRWHCRTLGDQLSLLLGARTSNISKPGTLERGDQTRSGQWRIYGSEEDLCALPYHEVYTIQGNSHGKPCTIPFKYDNQWFHGCTSTGREDGHLWCATTQDYGKDERWGFCPIKSNDCETFWDKDQLTDSCYQFNFQSTLSWREAWASCEQQGADLLSITEIHEQTYINGLLTGYSSTLWIGLNDLDTSGGWQWSDNSPLKYLNWESDQPDNPSEENCGVIRTESSGGWQNRDCSIALPYVCKKKPNATAEPTPPDRWANVKVECEPSWQPFQGHCYRLQAEKRSWQESKKACLRGGGDLVSIHSMAELEFITKQIKQEVEELWIGLNDLKLQMNFEWSDGSLVSFTHWHPFEPNNFRDSLEDCVTIWGPEGRWNDSPCNQSLPSICKKAGQLSQGAAEEDHGCRKGWTWHSPSCYWLGEDQVTYSEARRLCTDHGSQLVTITNRFEQAFVSSLIYNWEGEYFWTALQDLNSTGSFFWLSGDEVMYTHWNRDQPGYSRGGCVALATGSAMGLWEVKNCTSFRARYICRQSLGTPVTPELPGPDPTPSLTGSCPQGWASDTKLRYCYKVFSSERLQDKKSWVQAQGACQELGAQLLSLASYEEEHFVANMLNKIFGESEPEIHEQHWFWIGLNRRDPRGGQSWRWSDGVGFSYHNFDRSRHDDDDIRGCAVLDLASLQWVAMQCDTQLDWICKIPRGTDVREPDDSPQGRREWLRFQEAEYKFFEHHSTWAQAQRICTWFQAELTSVHSQAELDFLSHNLQKFSRAQEQHWWIGLHTSESDGRFRWTDGSIINFISWAPGKPRPVGKDKKCVYMTASREDWGDQRCLTALPYICKRSNVTKETQPPDLPTTALGGCPSDWIQFLNKCFQVQGQEPQSRVKWSEAQFSCEQQEAQLVTITNPLEQAFITASLPNVTFDLWIGLHASQRDFQWVEQEPLMYANWAPGEPSGPSPAPSGNKPTSCAVVLHSPSAHFTGRWDDRSCTEETHGFICQKGTDPSLSPSPAALPPAPGTELSYLNGTFRLLQKPLRWHDALLLCESHNASLAYVPDPYTQAFLTQAARGLRTPLWIGLAGEEGSRRYSWVSEEPLNYVGWQDGEPQQPGGCTYVDVDGAWRTTSCDTKLQGAVCGVSSGPPPPRRISYHGSCPQGLADSAWIPFREHCYSFHMELLLGHKEARQRCQRAGGAVLSILDEMENVFVWEHLQSYEGQSRGAWLGMNFNPKGGTLVWQDNTAVNYSNWGPPGLGPSMLSHNSCYWIQSNSGLWRPGACTNITMGVVCKLPRAEQSSFSPSALPENPAALVVVLMAVLLLLALLTAALILYRRRQSIERGAFEGARYSRSSSSPTEATEKNILVSDMEMNEQQE
# Experiments:
# Assay in all cases: glycan array binding signal (z-score within array); higher = stronger binding
# Settings in all cases: glycan notation: IUPAC condensed, linker removed
# [1] = biological target: Fuc(a1-2)Gal(b1-4)Fuc(a1-3)]GlcNAc(b1-2)Man(a1-3)[Fuc(a1-2)Gal(b1-4)[Fuc(a1-3)]GlcNAc(b1-2)Man(a1-6)]Man(b1-4)GlcNAc(b1-4)GlcNAc
# Method in brief: (§1)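 Glycan array data came from 3228 arrays in the Consortium for Functional Glycomics database, and only arrays with an available protein sequence were kept. Glycan names were put into IUPAC-condensed notation, and columns mapping to the same glycan were averaged. The binding signal is a within-array Z-score, averaged across arrays of one protein sequence run at different concentrations or buffers and across linkers. A negative Z-score can be read as non-binding.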
# [2] = biological target: Fuc(a1-2)Gal(b1-4)GlcNAc(b1-3)[Fuc(a1-3)[Gal(b1-4)]GlcNAc(b1-6)]Gal(b1-4)Glc
# Method in brief: as §1
# [3] = biological target: Fuc(a1-2)Gal(b1-4)[Fuc(a1-3)]GlcNAc(b1-3)Gal(b1-4)[Fuc(a1-3)]GlcNAc
# Method in brief: as §1
# [4] = biological target: Fuc(a1-2)[Gal(a1-3)]Gal(b1-3)GlcNAc(b1-6)GalNAc
# Method in brief: as §1
# [5] = biological target: Fuc(a1-2)[Gal(a1-3)]Gal(b1-4)GlcNAc(b1-2)Man(a1-3)[Fuc(a1-2)[Gal(a1-3)]Gal(b1-4)GlcNAc(b1-2)Man(a1-6)]Man(b1-4)GlcNAc(b1-4)[Fuc(a1-6)]GlcNAc
# Method in brief: as §1
# [6] = biological target: Fuc(a1-2)[Gal(a1-3)]Gal(b1-4)GlcNAc(b1-3)GalNAc
# Method in brief: as §1
# [7] = biological target: Fuc(a1-2)[Gal(a1-3)]Gal(b1-4)[Fuc(a1-3)]GlcNAc(b1-3)GalNAc
# Method in brief: as §1
# [8] = biological target: Fuc(a1-3)[Gal(b1-4)]GlcNAc
# Method in brief: as §1
# [9] = biological target: Gal(a1-3)Gal(b1-3)GlcNAc(b1-6)GalNAc
# Method in brief: as §1
# [10] = biological target: Gal(a1-3)[Gal(a1-4)]Gal(b1-4)GlcNAc
# Method in brief: as §1
# [11] = biological target: Gal(a1-4)GlcNAc
# Method in brief: as §1
# [12] = biological target: Gal(a1-6)Glc
# Method in brief: as §1
# [13] = biological target: Gal(b1-3)[Fuc(a1-4)]GlcNAc(b1-3)Gal(b1-3)[Fuc(a1-4)]GlcNAc
# Method in brief: as §1
# [14] = biological target: Gal(b1-4)GlcNAc(b1-2)Man(a1-3)[Gal(b1-4)GlcNAc(b1-2)Man(a1-6)][GlcNAc(b1-4)]Man(b1-4)GlcNAc(b1-4)[Fuc(a1-6)]GlcNAc
# Method in brief: as §1
# [15] = biological target: Gal(b1-4)GlcNAc(b1-2)Man(a1-6)Man(b1-4)GlcNAc(b1-4)GlcNAc
# Method in brief: as §1
# [16] = biological target: Gal(b1-4)GlcNAc(b1-3)Gal(b1-3)GlcNAc
# Method in brief: as §1
# [17] = biological target: Gal(b1-4)GlcNAc(b1-6)Gal(b1-4)GlcNAc
# Method in brief: as §1
# [18] = biological target: Gal3S(b1-4)[Fuc(a1-3)]Glc6S
# Method in brief: as §1
# [19] = biological target: Gal3S6S(b1-4)GlcNAc6S
# Method in brief: as §1
# [20] = biological target: Gal6S(b1-4)GlcNAc6S
# Method in brief: as §1
# [21] = biological target: GalNAc(a1-3)GalNAc(b1-3)Gal(a1-4)Gal(b1-4)GlcNAc
# Method in brief: as §1
# [22] = biological target: GalNAc(b1-6)GalNAc
# Method in brief: as §1
# [23] = biological target: GalNAc4S6S(b1-4)GlcNAc
# Method in brief: as §1
# [24] = biological target: GlcNAc(b1-2)Man(a1-3)[GlcNAc(b1-2)Man(a1-6)]Man(b1-4)GlcNAc(b1-4)[Fuc(a1-6)]GlcNAc
# Method in brief: as §1
# [25] = biological target: GlcNAc(b1-3)Gal(b1-4)GlcNAc(b1-3)Gal(b1-4)GlcNAc(b1-2)[GlcNAc(b1-3)Gal(b1-4)GlcNAc(b1-3)Gal(b1-4)GlcNAc(b1-6)]Man(a1-6)[GlcNAc(b1-3)Gal(b1-4)GlcNAc(b1-3)Gal(b1-4)GlcNAc(b1-2)Man(a1-3)]Man(b1-4)GlcNAc(b1-4)[Fuc(a1-6)]GlcNAc
# Method in brief: as §1
# [26] = biological target: GlcNAc(b1-3)Gal(b1-4)GlcNAc(b1-3)[GlcNAc(b1-3)Gal(b1-4)GlcNAc(b1-3)]GalNAc
# Method in brief: as §1
# [27] = biological target: GlcNAc(b1-4)[GlcNAc(b1-6)]GalNAc
# Method in brief: as §1
# [28] = biological target: Man(a1-2)Man(a1-3)[Man(a1-6)]Man(a1-6)[Man(a1-2)Man(a1-3)]Man(b1-4)GlcNAc(b1-4)GlcNAc
# Method in brief: as §1
# [29] = biological target: Man(a1-3)[Man(a1-6)]Man(b1-4)GlcNAc(b1-4)[Fuc(a1-6)]GlcNAc
# Method in brief: as §1
# [30] = biological target: Neu5Ac(a2-3)Gal(b1-3)GalNAc(b1-4)Gal(b1-4)Glc
# Method in brief: as §1
binder,measurement,setting,value
B1,glycan array binding signal (z-score),[1],4.92
same,glycan array binding signal (z-score),[2],2.16
same,glycan array binding signal (z-score),[3],1.23
same,glycan array binding signal (z-score),[4],0.628
same,glycan array binding signal (z-score),[5],-0.162
same,glycan array binding signal (z-score),[6],0.423
same,glycan array binding signal (z-score),[7],4.86
same,glycan array binding signal (z-score),[8],-0.373
same,glycan array binding signal (z-score),[9],0.29
same,glycan array binding signal (z-score),[10],0.096
same,glycan array binding signal (z-score),[11],-0.552
same,glycan array binding signal (z-score),[12],0.11
same,glycan array binding signal (z-score),[13],3.87
same,glycan array binding signal (z-score),[14],-1.03
same,glycan array binding signal (z-score),[15],0.463
same,glycan array binding signal (z-score),[16],0.375
same,glycan array binding signal (z-score),[17],-1.39
same,glycan array binding signal (z-score),[18],0.973
same,glycan array binding signal (z-score),[19],4.83
same,glycan array binding signal (z-score),[20],2.48
same,glycan array binding signal (z-score),[21],-0.306
same,glycan array binding signal (z-score),[22],-0.31
same,glycan array binding signal (z-score),[23],3.2
same,glycan array binding signal (z-score),[24],5.6
same,glycan array binding signal (z-score),[25],4.5
same,glycan array binding signal (z-score),[26],-0.76
same,glycan array binding signal (z-score),[27],-1.12
same,glycan array binding signal (z-score),[28],-0.036
same,glycan array binding signal (z-score),[29],0.638
same,glycan array binding signal (z-score),[30],-3.76
